Experimental findings from publication PMC11006913 are described below.

Common to all, as to experiment: PBM; 200 nM protein, PBS
Common to all, as to details: dsDNA, one strand shown

The target in assay [1] is HOXB4 (Homo sapiens, UniProt P17483 148-234).
For assay [2], the target named is T1, VENTX (Homo sapiens, UniProt O95231 78-163, R121Q).
T1 sequence: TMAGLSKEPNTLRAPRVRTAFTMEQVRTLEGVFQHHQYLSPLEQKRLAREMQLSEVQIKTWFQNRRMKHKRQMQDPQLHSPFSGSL

Another assay concerns the target ALX4 (Homo sapiens, UniProt Q9H161 200-286).
In assay [3] the target is T2, PAX4 (Homo sapiens, UniProt O43316 9-242, R200K).
T2 sequence: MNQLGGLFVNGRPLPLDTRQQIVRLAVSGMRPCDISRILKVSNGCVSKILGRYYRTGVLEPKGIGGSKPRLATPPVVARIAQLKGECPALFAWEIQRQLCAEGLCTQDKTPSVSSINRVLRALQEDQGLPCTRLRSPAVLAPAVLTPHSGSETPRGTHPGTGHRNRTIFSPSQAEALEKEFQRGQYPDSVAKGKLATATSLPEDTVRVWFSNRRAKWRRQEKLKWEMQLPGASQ

In assay [4] the target is PRRX1 (Homo sapiens, UniProt P54821 80-166, F113S).
PRRX1 (Homo sapiens, UniProt P54821 80-166, F113S), sequence (P54821 80-166 F113S): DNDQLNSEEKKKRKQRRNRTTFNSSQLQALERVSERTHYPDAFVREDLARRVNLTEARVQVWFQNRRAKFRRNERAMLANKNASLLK
Assay [5] has as its target T3, VENTX (Homo sapiens, UniProt O95231 78-163, Y115F).
T3 sequence: T1 sequence with Y38F, Q44R

Assay [6] concerns the target T4, PAX4 (Homo sapiens, UniProt O43316 9-242).
T4 sequence: T2 sequence with K192R

For assay [7], the target named is HOXA2 (Homo sapiens, UniProt O43364 129-215, R185T).
HOXA2 (Homo sapiens, UniProt O43364 129-215, R185T), sequence (O43364 129-215 R185T): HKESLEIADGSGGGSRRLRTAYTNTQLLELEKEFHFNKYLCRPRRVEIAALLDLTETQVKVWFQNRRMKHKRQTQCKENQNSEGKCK
The target of assay [8] is HOXA4 (Homo sapiens, UniProt Q00056 201-287, R217L).
HOXA4 (Homo sapiens, UniProt Q00056 201-287, R217L), sequence (Q00056 201-287 R217L): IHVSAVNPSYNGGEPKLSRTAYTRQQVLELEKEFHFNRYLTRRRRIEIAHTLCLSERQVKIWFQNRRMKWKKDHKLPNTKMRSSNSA
Assay [9] has as its target HOXB4 (Homo sapiens, UniProt P17483 148-234, V174I).
Assay [10] concerns the target T5, PAX4 (Homo sapiens, UniProt O43316 9-242, R200Q).
T5 sequence: T2 sequence with K192Q

The target of assay [11] is HOXA2 (Homo sapiens, UniProt O43364 129-215, R185K).
HOXA2 (Homo sapiens, UniProt O43364 129-215, R185K), sequence (O43364 129-215 R185K): as the sequence (O43364 129-215 R185T) above, with T57K counted along it
For assay [12], the target named is T6, PAX4 (Homo sapiens, UniProt O43316 9-242, F177V).
T6 sequence: T2 sequence with F169V, K192R

Assay [13] addresses MSX2 (Homo sapiens, UniProt P35548 130-214).
In assay [14] the target is T7, PAX4 (Homo sapiens, UniProt O43316 9-242, F177Y).
T7 sequence: T2 sequence with F169Y, K192R

Assay [15] deals with MSX2 (Homo sapiens, UniProt P35548 130-214, F161Y).
MSX2 (Homo sapiens, UniProt P35548 130-214, F161Y), sequence (P35548 130-214 F161Y): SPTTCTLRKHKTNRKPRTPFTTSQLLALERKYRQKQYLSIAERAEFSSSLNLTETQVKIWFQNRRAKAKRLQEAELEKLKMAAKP
The target of assay [16] is VAX1 (Homo sapiens, UniProt Q5SQQ9 86-172, T142I).
VAX1 (Homo sapiens, UniProt Q5SQQ9 86-172, T142I), sequence (Q5SQQ9 86-172 T142I): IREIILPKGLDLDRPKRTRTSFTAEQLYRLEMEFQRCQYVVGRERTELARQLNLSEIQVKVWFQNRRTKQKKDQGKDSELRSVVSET
Assay [17] deals with HOXA4 (Homo sapiens, UniProt Q00056 201-287, W262F).
HOXA4 (Homo sapiens, UniProt Q00056 201-287, W262F), sequence (Q00056 201-287 W262F): as the sequence (Q00056 201-287 R217L) above, with L17R, W62F counted along it
The target in assay [18] is PRRX1 (Homo sapiens, UniProt P54821 80-166).
PRRX1 (Homo sapiens, UniProt P54821 80-166), sequence (P54821 80-166): as the sequence (P54821 80-166 F113S) above, with S34F counted along it
Assay [19] addresses VAX1 (Homo sapiens, UniProt Q5SQQ9 86-172, K157R).

Positions count from the first letter of the chain named.

VAX1 (Homo sapiens, UniProt Q5SQQ9 86-172, K157R), sequence (Q5SQQ9 86-172 K157R): as the sequence (Q5SQQ9 86-172 T142I) above, with I57T, K72R counted along it
HOXB4 (Homo sapiens, UniProt P17483 148-234, V174I), sequence (P17483 148-234 V174I): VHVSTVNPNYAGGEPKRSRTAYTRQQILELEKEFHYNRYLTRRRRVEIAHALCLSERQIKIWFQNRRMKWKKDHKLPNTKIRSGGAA
ALX4, sequence (Q9H161 200-286): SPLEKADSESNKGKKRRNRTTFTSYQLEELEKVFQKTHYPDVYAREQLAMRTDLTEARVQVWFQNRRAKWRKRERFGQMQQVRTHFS
HOXB4 (Homo sapiens, UniProt P17483 148-234), sequence (P17483 148-234): as the sequence (P17483 148-234 V174I) above, with I27V counted along it
MSX2 (Homo sapiens, UniProt P35548 130-214), sequence (P35548 130-214): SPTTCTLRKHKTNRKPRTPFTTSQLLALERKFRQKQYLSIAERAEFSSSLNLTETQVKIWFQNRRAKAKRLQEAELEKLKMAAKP

In the case of AATAATTA, the binding signal was 13.5 upbm affinity estimate (log intensity, higher = more binding, comparable within an allelic series) in the assay with HOXB4 [1]; 12 upbm affinity estimate (log intensity, higher = more binding, comparable within an allelic series) in the assay with VENTX [2]; 14.2 upbm affinity estimate (log intensity, higher = more binding, comparable within an allelic series) with ALX4; 11.8 upbm affinity estimate (log intensity, higher = more binding, comparable within an allelic series) with PAX4 [3]; 11.7 upbm affinity estimate (log intensity, higher = more binding, comparable within an allelic series) with PRRX1 [4]; 11.8 upbm affinity estimate (log intensity, higher = more binding, comparable within an allelic series) with VENTX [5]. Further, the binding signal was 12.3 upbm affinity estimate (log intensity, higher = more binding, comparable within an allelic series) with PAX4 [6]; 13.5 upbm affinity estimate (log intensity, higher = more binding, comparable within an allelic series) with HOXA2 [7]; 12.7 upbm affinity estimate (log intensity, higher = more binding, comparable within an allelic series) in the assay with HOXA4 [8]; 14.2 upbm affinity estimate (log intensity, higher = more binding, comparable within an allelic series) with HOXB4 [9]; 12.2 upbm affinity estimate (log intensity, higher = more binding, comparable within an allelic series) in the assay with PAX4 [10]; 13.6 upbm affinity estimate (log intensity, higher = more binding, comparable within an allelic series) in the assay with HOXA2 [11]. Also, the binding signal with PAX4 [12] was 10.8 upbm affinity estimate (log intensity, higher = more binding, comparable within an allelic series); in the assay with MSX2 [13] it was 14 upbm affinity estimate (log intensity, higher = more binding, comparable within an allelic series); in the assay with PAX4 [14], 11.1 upbm affinity estimate (log intensity, higher = more binding, comparable within an allelic series); in the assay with MSX2 [15], 13.6 upbm affinity estimate (log intensity, higher = more binding, comparable within an allelic series); with VAX1 [16], 13.4 upbm affinity estimate (log intensity, higher = more binding, comparable within an allelic series); with HOXA4 [17], 12.2 upbm affinity estimate (log intensity, higher = more binding, comparable within an allelic series). In addition, the binding signal with PRRX1 [18] is 13.5 upbm affinity estimate (log intensity, higher = more binding, comparable within an allelic series); with VAX1 [19], 13.4 upbm affinity estimate (log intensity, higher = more binding, comparable within an allelic series).

Take AATTAATG: the binding signal was 13.4 upbm affinity estimate (log intensity, higher = more binding, comparable within an allelic series) with HOXB4 [1]; 12 upbm affinity estimate (log intensity, higher = more binding, comparable within an allelic series) with VENTX [2]; 14 upbm affinity estimate (log intensity, higher = more binding, comparable within an allelic series) in the assay with ALX4; 11.9 upbm affinity estimate (log intensity, higher = more binding, comparable within an allelic series) with PAX4 [3]; 11.3 upbm affinity estimate (log intensity, higher = more binding, comparable within an allelic series) with PRRX1 [4]; 11.8 upbm affinity estimate (log intensity, higher = more binding, comparable within an allelic series) with VENTX [5]. For the same sequence, the binding signal with PAX4 [6] was 12.5 upbm affinity estimate (log intensity, higher = more binding, comparable within an allelic series); in the assay with HOXA2 [7] it was 13 upbm affinity estimate (log intensity, higher = more binding, comparable within an allelic series); with HOXA4 [8], 12.5 upbm affinity estimate (log intensity, higher = more binding, comparable within an allelic series); with HOXB4 [9] it was 14 upbm affinity estimate (log intensity, higher = more binding, comparable within an allelic series); with PAX4 [10], 12.3 upbm affinity estimate (log intensity, higher = more binding, comparable within an allelic series); in the assay with HOXA2 [11], 13.5 upbm affinity estimate (log intensity, higher = more binding, comparable within an allelic series). For the same sequence, the binding signal in the assay with PAX4 [12] was 10.6 upbm affinity estimate (log intensity, higher = more binding, comparable within an allelic series); in the assay with MSX2 [13], 13.5 upbm affinity estimate (log intensity, higher = more binding, comparable within an allelic series); with PAX4 [14], 11.2 upbm affinity estimate (log intensity, higher = more binding, comparable within an allelic series); in the assay with MSX2 [15] it was 13.2 upbm affinity estimate (log intensity, higher = more binding, comparable within an allelic series); with VAX1 [16], 12.9 upbm affinity estimate (log intensity, higher = more binding, comparable within an allelic series); with HOXA4 [17], 11.9 upbm affinity estimate (log intensity, higher = more binding, comparable within an allelic series). Moreover, the binding signal with PRRX1 [18] is 13.4 upbm affinity estimate (log intensity, higher = more binding, comparable within an allelic series); with VAX1 [19] it was 12.8 upbm affinity estimate (log intensity, higher = more binding, comparable within an allelic series).

For the sequence AGTAATTA, the binding signal was 13.6 upbm affinity estimate (log intensity, higher = more binding, comparable within an allelic series) with HOXB4 [1]; 12.5 upbm affinity estimate (log intensity, higher = more binding, comparable within an allelic series) with VENTX [2]; 14.3 upbm affinity estimate (log intensity, higher = more binding, comparable within an allelic series) in the assay with ALX4; 11.9 upbm affinity estimate (log intensity, higher = more binding, comparable within an allelic series) in the assay with PAX4 [3]; 11.7 upbm affinity estimate (log intensity, higher = more binding, comparable within an allelic series) with PRRX1 [4]; 12.6 upbm affinity estimate (log intensity, higher = more binding, comparable within an allelic series) in the assay with VENTX [5]. For the same sequence, the binding signal with PAX4 [6] was 12.5 upbm affinity estimate (log intensity, higher = more binding, comparable within an allelic series); with HOXA2 [7], 13.9 upbm affinity estimate (log intensity, higher = more binding, comparable within an allelic series); in the assay with HOXA4 [8], 13.1 upbm affinity estimate (log intensity, higher = more binding, comparable within an allelic series); with HOXB4 [9], 14.4 upbm affinity estimate (log intensity, higher = more binding, comparable within an allelic series); with PAX4 [10], 12.3 upbm affinity estimate (log intensity, higher = more binding, comparable within an allelic series); in the assay with HOXA2 [11] it was 14 upbm affinity estimate (log intensity, higher = more binding, comparable within an allelic series). The binding signal was 10.7 upbm affinity estimate (log intensity, higher = more binding, comparable within an allelic series) in the assay with PAX4 [12]; 14.2 upbm affinity estimate (log intensity, higher = more binding, comparable within an allelic series) with MSX2 [13]; 11.1 upbm affinity estimate (log intensity, higher = more binding, comparable within an allelic series) with PAX4 [14]; 13.9 upbm affinity estimate (log intensity, higher = more binding, comparable within an allelic series) with MSX2 [15]; 13.9 upbm affinity estimate (log intensity, higher = more binding, comparable within an allelic series) in the assay with VAX1 [16]; 12.6 upbm affinity estimate (log intensity, higher = more binding, comparable within an allelic series) with HOXA4 [17]. Besides, the binding signal was 13.6 upbm affinity estimate (log intensity, higher = more binding, comparable within an allelic series) with PRRX1 [18] and 13.9 upbm affinity estimate (log intensity, higher = more binding, comparable within an allelic series) in the assay with VAX1 [19].

Turning to GTAATTAC, the binding signal with HOXB4 [1] was 13.7 upbm affinity estimate (log intensity, higher = more binding, comparable within an allelic series); in the assay with VENTX [2] it was 12.4 upbm affinity estimate (log intensity, higher = more binding, comparable within an allelic series); in the assay with ALX4, 14.3 upbm affinity estimate (log intensity, higher = more binding, comparable within an allelic series); in the assay with PAX4 [3], 12 upbm affinity estimate (log intensity, higher = more binding, comparable within an allelic series); in the assay with PRRX1 [4] it was 11.5 upbm affinity estimate (log intensity, higher = more binding, comparable within an allelic series); in the assay with VENTX [5], 12.4 upbm affinity estimate (log intensity, higher = more binding, comparable within an allelic series). Moreover, the binding signal in the assay with PAX4 [6] is 12.5 upbm affinity estimate (log intensity, higher = more binding, comparable within an allelic series); with HOXA2 [7], 14.1 upbm affinity estimate (log intensity, higher = more binding, comparable within an allelic series); in the assay with HOXA4 [8], 13.2 upbm affinity estimate (log intensity, higher = more binding, comparable within an allelic series); in the assay with HOXB4 [9], 14.4 upbm affinity estimate (log intensity, higher = more binding, comparable within an allelic series); with PAX4 [10], 12.5 upbm affinity estimate (log intensity, higher = more binding, comparable within an allelic series); with HOXA2 [11], 14.3 upbm affinity estimate (log intensity, higher = more binding, comparable within an allelic series). The binding signal with PAX4 [12] was 10.6 upbm affinity estimate (log intensity, higher = more binding, comparable within an allelic series); in the assay with MSX2 [13], 14.2 upbm affinity estimate (log intensity, higher = more binding, comparable within an allelic series); with PAX4 [14], 11.1 upbm affinity estimate (log intensity, higher = more binding, comparable within an allelic series); with MSX2 [15] it was 13.9 upbm affinity estimate (log intensity, higher = more binding, comparable within an allelic series); in the assay with VAX1 [16], 13.9 upbm affinity estimate (log intensity, higher = more binding, comparable within an allelic series); with HOXA4 [17], 12.5 upbm affinity estimate (log intensity, higher = more binding, comparable within an allelic series). For the same sequence, the binding signal with PRRX1 [18] was 13.5 upbm affinity estimate (log intensity, higher = more binding, comparable within an allelic series); with VAX1 [19] it was 13.9 upbm affinity estimate (log intensity, higher = more binding, comparable within an allelic series).
